According to PubChem BioAssay AID504444 (National Center for Advancing Translational Sciences (NCATS), 2011):
The campaign covered roughly 360,000 compounds. About 7,500 (2.1%) were called active. Not shown: some 20% with an inconclusive outcome. The call rests on the fitted dose curve; in most records, active means well fitted inhibition curve with a large enough effect; inconclusive means small, poorly fitted or top-dose-only effect, or effect the other way; inactive means flat fitted curve, though single readings scatter. The sample as a whole holds a higher share of actives than the screen did.

Test: Nrf2 qHTS screen for inhibitors; further: nearly all actives have a fitted effect of over 60% in size
Settings: A549 ARE-Fluc reporter, luciferase luminescence, 18-24 h; series mostly up to 46 µM; activity change, negative = inhibition: at the top concentration
How it was run: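 Quantitative HTS in A549 cells stably bearing an antioxidant response element-firefly luciferase construct. Inhibition of Nrf2-driven transcription was scored by luminescence after 18-24 h of compound exposure at 37 °C.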
On the % scale 0 is the no-effect control and ±100 the full control effect; potency means the concentration at half of the fitted maximal effect.

| SMILES | activity change, negative = inhibition | Potency |
| --- | --- | --- |
| Cc1cccc(C)c1NC(=O)COC(=O)c1c(C)nn(-c2ccccc2)c1C | -16.5% (inactive) | – |
| O=c1c([N+](=O)[O-])cc(C(F)(F)F)cn1Cc1cccc(Cl)c1 | -25.9% (inactive) | – |
| Cc1cc(-c2ccc(C)c(S(=O)(=O)NC(C)Cc3ccco3)c2)on1 (stereo not drawn) | – | 18.4 µM (active) |
| COC[C@@H]1NS(=O)(=O)c2ccc(Br)cc2O[C@H]1c1ccccc1 | 5.28% (inactive) | – |
| CC1CCCCN1CCCNc1ccc(C(CC(N)=O)NC(=O)c2ccccc2)cc1[N+](=O)[O-] (stereo not drawn) | -0.271% (inactive) | – |
| COc1ccc(C/C(C)=N/NC(=O)c2ccncc2)cc1 | 9.67% (inactive) | – |
| CN(C)c1ccc(C2N(C)C(=O)c3ccccc3N2C)cc1 (stereo not drawn) | – | inactive |
| COc1ccc(CNC(=O)COC(=O)c2ccc(C)c(S(=O)(=O)N3CCOCC3)c2)cc1OC | -8.32% (inactive) | – |
| CCCCOc1ccc(C(=O)N2CC(=O)Nc3ccc(Br)cc3C2c2ccc(F)cc2)cc1 (stereo not drawn) | -25.1% [at 9.27 µM] (inactive) | – |
| O=C(NOCc1ccccc1)c1cccc([N+](=O)[O-])c1 | 5.07% (inactive) | – |
| Cc1nc2ccccc2c(C)c1C(=O)c1ccc(F)cc1 | 10% (inactive) | – |
| COc1ccc(-c2nc(=N)sn2-c2ccccc2)cc1 | 24% (inactive) | – |
| COc1ccc(C2(c3ccc(OC)cc3)NC(=O)N(CC(=O)Nc3cc(C)on3)C2=O)cc1 | 2.89% (inactive) | – |
| NC(=O)c1sc2nc3c(c(-c4ccccc4)c2c1N)CCC3 | – | 9.2 µM (active) |
| CCc1ccc(CN(C)Cc2nc(Cc3ccccc3)no2)nc1 | 0% (inactive) | – |
| CC1CCN(C(=O)c2cccc(S(=O)(=O)N3CCCc4ccccc43)c2)CC1 | -20.5% (inactive) | – |
| COc1ccc(Cl)cc1NC(=O)CN(C)CC(=O)Nc1ccc2c(c1)OCO2 | -16% (inactive) | – |
| O=C1N[C@H](Cc2c[nH]c3ccccc23)COC(=O)[C@H](Cc2ccc(F)cc2)C/C=C\C[C@H]1CC(=O)N(CCO)Cc1ccccc1 | -16.1% (inactive) | – |
| CCn1c(C(=O)Nc2cc(Cl)ccc2C)cc2sc(Cl)cc21 | -1.64% (inactive) | – |
| CC(C)c1ccc(-c2noc(C3CCCN(S(C)(=O)=O)C3)n2)cc1 (stereo not drawn) | 0.129% (inactive) | – |
| Cc1nn(-c2ccc(F)cc2)c(Cl)c1/C=C(/CCC(=O)O)c1nc2ccccc2s1 | -25% (inactive) | – |
| O=C(COc1ccccc1F)NNC(=O)c1cc(Br)ccc1Cl | 2.26% (inactive) | – |
| COc1ccc2ccccc2c1/C=N/NC(=O)c1cc(C)[nH]n1 | 10.1% (inactive) | – |
| Cc1ccccc1Nc1nn2c(=O)c3ccc(C(=O)NCCc4ccc(Cl)cc4)cc3nc2s1 | -7.63% (inactive) | – |

| SMILES | activity change, negative = inhibition | Potency |
| --- | --- | --- |
| CCOC(=O)c1ccc(NC(=O)c2ncn(-c3ccccc3)n2)cc1 | 3.01% (inactive) | – |
| Cc1ccc(-c2cc(C(F)(F)F)c(C#N)c(SCC(=O)Nc3ccccc3)n2)cc1 | -4.07% (inactive) | – |
| COc1ccccc1CNC(=O)C1CCN(S(=O)(=O)c2ccc3c(c2)CC(C)N3C(=O)C2CC2)CC1 (stereo not drawn) | 8.44% (inactive) | – |
| CCOc1ccc(S(=O)(=O)Nc2ccc3oc4c(c3c2)CC(C)CC4)cc1 (stereo not drawn) | -27.3% (inactive) | – |
| Cc1ccc(-c2cn3c(n2)sc2cc(C(=O)NCCCc4ccccc4)ccc23)cc1 | 13.8% (inactive) | – |
| COc1cccc(/C=C/C(=O)OCC(=O)N2CCN(c3ccccc3)CC2)c1 | -5.53% (inactive) | – |
| COc1ccc(-c2nc(Cn3c(=O)cc(C)c4c(C)nn(-c5ccccc5)c43)c(C)o2)c(OC)c1 | 16.5% (inactive) | – |
| O=C(CN1C(=O)c2ccccc2S1(=O)=O)N1CCc2ccccc21 | – | 4.11 µM (active) |
| CC(=O)NCCNC(=O)c1cc(-c2cccc3ccccc23)nc2ccccc12 | 7.96% (inactive) | – |
| CCCCN1CC(c2nc3ccccc3n2CCCCOc2ccc(C)cc2C)CC1=O (stereo not drawn) | -17.4% (inactive) | – |
| Cc1ccc(-n2cnc3ncnc(-c4ccccc4)c32)cc1 | -5.91% (inactive) | – |
| Cc1oc2ccc(O)c(CN3CCCCC3)c2c1C(=O)Nc1cccc(C(F)(F)F)c1 | 4.68% (inactive) | – |
| Cc1ccc2[nH]cc(CCNC(=O)C3CCCCC3)c2c1 | -15.9% (inactive) | – |
| Cc1cccc(-n2c(SCC(N)=O)nc3c(c2=O)C2(CCCCC2)Cc2ccccc2-3)c1 | – | 20.6 µM (active) |
| COc1ccc(NC(=O)/C(N=Nc2cccc(S(=O)(=O)Nc3ccc(SC(F)F)cc3)c2)=C(\C)O)cc1 | -4.71% (inactive) | – |
| COc1ccccc1N1CCN(C(=O)CN(Cc2ccc(Cl)cc2)S(C)(=O)=O)CC1 | – | 23.1 µM (active) |
| CCOC(=O)c1cccc(NS(=O)(=O)c2c(C(=O)N3CCCCCC3)c(C)n(C)c2C)c1 | 5.58% (inactive) | – |
| Cc1cccc2nc(-c3ccc(Cl)s3)c(Nc3ccc4c(c3)OCCO4)n12 | -12.5% (inactive) | – |
| O=[N+]([O-])c1ccccc1/C=C/CN1CCC(O)CC1 | -10.8% (inactive) | – |
| Cc1ccc(-c2nn(CCC(=O)Nc3ccc(OC(F)(F)F)cc3)c(=O)c3ccccc23)cc1 | 3.4% (inactive) | – |
| CSCCC(NS(=O)(=O)c1ccc(C)cc1)C(=O)N(C)CC(=O)Nc1ccccc1Br (stereo not drawn) | -2.63% (inactive) | – |
| N/C(=N\S(=O)(=O)c1cc(C(F)(F)F)cc(C(F)(F)F)c1)c1cccs1 | – | 20.6 µM (active) |
| CCOC(=O)c1c(-c2ccccc2)oc2ccc(OCC(N)=O)cc12 | -6.02% (inactive) | – |
| CC1C(C)N(C(=O)CCl)c2ccccc2N1C(=O)CCl (stereo not drawn) | – | 18.4 µM (active) |

| SMILES | activity change, negative = inhibition | Potency |
| --- | --- | --- |
| COc1ccc(S(=O)(=O)N2C[C@H]3CON(C)[C@H]3C[C@H]2c2cccc(Br)c2)cc1 | -18.2% (inactive) | – |
| Cc1ccc(Cl)cc1N1CCN(C(=O)c2cn(C)c3ccc(S(=O)(=O)N(C)C4CCCCC4)cc3c2=O)CC1 | 25.6% (inactive) | – |
| COc1cccc(-c2nc(CS(=O)(=O)CC(=O)N3CCN(c4cc(C)ccc4C)CC3)c(C)o2)c1 | – | 2.59 µM (active) |
| CCCCCc1ccc(-c2cn(Cc3ccc4ccccc4c3)nn2)cc1 | 8.41% (inactive) | – |
| Cn1ccc(NC(=O)Nc2ccc(Cl)cc2)n1 | -23.4% (inactive) | – |
| O=C(CCn1c(=O)[nH]c2ccccc2c1=O)NCCCN1CCN(c2cccc(Cl)c2)CC1 | -0.871% (inactive) | – |
| O=C(O)c1ccc(Cn2c(SCc3ccc(F)cc3)nc3ccncc32)cc1 | 5.55% (inactive) | – |
| COc1cccc(C2c3c(ncn(-c4cccc(Br)c4)c3=N)Oc3ccc4ccccc4c32)c1 (stereo not drawn) | 5.52% (inactive) | – |
| N#C/C(=C\C1=C(N2CCOCC2)C(=C\c2ccccc2)/CC1)C(=O)Nc1ccccc1F | -14.6% (inactive) | – |
| CC(=O)c1c(C)[nH]c(C(=O)OCC(=O)Nc2sc3c(c2C#N)CCCC3)c1C | – | 18.4 µM (active) |
| COc1cc(NS(=O)(=O)c2ccc(NC(C)=O)cc2)cc(OC)c1 | – | 5.8 µM (active) |
| CCc1cc2c(cc3c(=O)n(CC(=O)NCc4cccc(Cl)c4)nc(CC)n32)s1 | 3.17% (inactive) | – |
| C=CCOC(=O)C1=C(C)NC(C)=C(C(=O)OCC=C)C1c1cccs1 | – | 20.6 µM (active) |
| CNC(=O)c1sc(Nc2ccc(OCc3ccccc3)cc2)nc1C | – | 20.6 µM (active) |
| Cc1ccc2[nH]c(C)c(CCNC(=O)NC3CCCCC3)c2c1 | – | 20.6 µM (active) |
| Cc1ccccc1-c1cc(C(=O)NCC2CC2)n(CC2CC(c3cccnc3)=NO2)n1 (stereo not drawn) | -9.82% (inactive) | – |
| Cc1nn(-c2nc(-c3ccccc3)cc(C(F)(F)F)n2)c(C)c1Cl | -27.4% (inactive) | – |
| CCCCN(CC)CCCNC(=O)CS(=O)(=O)Cc1nc(-c2cccc(OC)c2)oc1C | 15.6% (inactive) | – |
| CCOC(=O)C1=C(C)N(C[C@@H]2CC[C@@H](Cc3ccc(-c4ccccc4)cc3)O2)C(=O)NC1c1ccc([N+](=O)[O-])cc1 (stereo partly drawn) | -22.3% (inactive) | – |
| COc1ccccc1C(=O)Nc1ccccc1C(=O)Nc1ccccc1 | -15.1% (inactive) | – |
| CCCCNC(=O)c1ccc2c(c1)NC(=O)C(C(C)C)N2 (stereo not drawn) | -6.85% (inactive) | – |
| CCOC(=O)CCC(NC(=O)c1ccc(CNc2nc3cc(C(F)(F)F)ccc3nc2C(=O)OCC)cc1)C(=O)OCC (stereo not drawn) | -15.4% (inactive) | – |
| Cc1ccc(OCC(=O)NCCCNC(=O)c2ccco2)cc1C | -1.07% (inactive) | – |
| Cc1ccc(O)c(NC(=O)c2cc(-c3ccc(F)cc3)no2)c1 | 12.9% (inactive) | – |

| SMILES | activity change, negative = inhibition | Potency |
| --- | --- | --- |
| CC(=O)Nc1ccc(S(=O)(=O)NCCC(=O)N2CCN(c3ccccc3Cl)CC2)cc1 | -4.63% (inactive) | – |
| COc1ccc(NC(=O)CSC2=Nc3ccccc3C3=NC(CC(=O)NCc4ccccc4OC)C(=O)N23)cc1Cl (stereo not drawn) | 7.31% (inactive) | – |
| Cn1c(SCC(=O)N2CCCc3ccccc32)nc2ccccc2c1=O | – | 18.4 µM (active) |
| CCOc1cc(C2C(C(=O)OC)=C(C)NC3=C2C(=O)c2ccccc23)ccc1O (stereo not drawn) | 8.61% (inactive) | – |
| Cc1cc(N)n(-c2ccc(S(=O)(=O)N3CCCC3)cc2[N+](=O)[O-])n1 | 5.75% (inactive) | – |
| CC(C)OCCCNC(=O)c1cc(Sc2ccc(F)cc2)nc2ccccc12 | -13.6% (inactive) | – |
| Brc1c(CSc2nncc3ccccc23)nc2ccccn12 | – | 8.2 µM (active) |
| CCOc1cc(N2CCOCC2)c(OCC)cc1NC(=O)COC(=O)[C@H](Cc1c[nH]c2ccccc12)NC(C)=O | – | inactive |
| Cc1cccc(C=CC(=O)c2ccc(Cl)cc2)c1 | -8.77% (inactive) | – |
| CCCc1nc2c(c(=O)c3ccccc3n2C)c(=O)n1-c1cc(C)cc(C)c1 | 2.46% (inactive) | – |
| CCOc1ccc(NC(=O)c2c(NC(=O)Cc3ccccc3)sc3c2CCC(C)C3)cc1 (stereo not drawn) | -14.5% (inactive) | – |
| O=C(Nc1ccc(S(=O)(=O)NCC2CCCO2)cc1)c1ccc(F)cc1 (stereo not drawn) | – | 11.6 µM (active) |
| COc1ccc(-n2nnnc2SCC(=O)NCc2cccs2)cc1 | 1.52% (inactive) | – |
| CCNS(=O)(=O)c1ccc(CCC(=O)N2CCN(c3ccc(OC)cc3)CC2)cc1 | 0.623% (inactive) | – |
| CCCOc1ccc(Cc2c(Cl)nc(SC)nc2NC)cc1 | – | 2.06 µM (active) |
| CCc1ccccc1OCC(=O)Nc1ccc(C)c(S(=O)(=O)N2CCCCCC2)c1 | – | 25.9 µM (active) |
| Cc1nn(-c2ccc(N3CCCCC3)nn2)c(C)c1CCC(=O)NCc1ccc(F)cc1 | -5.58% (inactive) | – |
| Cc1cccc(N2CCN(C(=O)CCS(=O)(=O)c3ccc4c(c3)NC(=O)C(C)S4)CC2)c1C (stereo not drawn) | – | 2.59 µM (active) |
| CCOC(=O)C1=C(CN2CCCCCC2)NC(=O)NC1c1cccc([N+](=O)[O-])c1 (stereo not drawn) | 21.8% (inactive) | – |
| CCOc1cccc(NC(=O)CSc2ncc(-c3ccc(Cl)cc3)[nH]2)c1 | 10.8% (inactive) | – |
| COc1ccc(Cl)cc1NC(=O)Cn1c(=O)c2ccccc2n2nncc12 | -1.31% (inactive) | – |
